This is an account of results in PubChem BioAssay (EPA / NIEHS).

Active and inactive are the calls of the source. How the source made its calls: active means hit-call score of the fitted dose curve at least 0.9, where 1 is the maximum; inactive means score below 0.9.

Holding throughout (settings): mRNA level, 48 h; actives raise or lower the signal
Read-out in experiment [1]: Cytochrome P450 2C19 (Homo sapiens) (UniProt P33261)
Put plainly: LTEA_HepaRG_CYP2C19: Life Technologies and Expression Analysis (LTEA) Assay for CYP2C19 using HepaRG (AID 2283482). In short, it runs like this:
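Transcript levels of CYP2C19 were quantified by qRT-PCR after HepaRG cells were treated for 48 hours with test chemicals up to 100 uM (eight half-log concentrations, 0.5% DMSO vehicle). Gain or loss of signal was fitted relative to DMSO.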

Read-out in the next experiment: CYP2C8 (gene 1558)
As to the kind of experiment: LTEA_HepaRG_CYP2C8: Life Technologies and Expression Analysis (LTEA) Assay for CYP2C8 using HepaRG (AID 2283483). In short, it runs like this:
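HepaRG (human liver line), 48 h chemical exposure, 8-pt half-log series from 100 uM, 0.5% DMSO vehicle. Readout: CYP2C8 transcript by qRT-PCR, housekeeping-normalized. Bidirectional fit vs DMSO baseline.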

Read-out in a further experiment: CYP2E1 (gene 1571)
Put plainly: LTEA_HepaRG_CYP2E1: Life Technologies and Expression Analysis (LTEA) Assay for CYP2E1 using HepaRG (AID 2283485). In short, it runs like this: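 Readout is qRT-PCR of CYP2E1 mRNA, normalized to three housekeeping genes and fitted bidirectionally against 0.5% DMSO. HepaRG cells were dosed 48 h at eight concentrations, highest 100 uM with half-log dilutions.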

Read-out in another experiment: CYP4A11 (gene 1579)
As to the kind of experiment: LTEA_HepaRG_CYP4A11: Life Technologies and Expression Analysis (LTEA) Assay for CYP4A11 using HepaRG (AID 2283486). In outline:
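HepaRG, 48 h chem exposure, 8 conc (100 uM top, half-log), 0.5% DMSO vehicle; qRT-PCR readout, housekeeping-gene normalized; bidirectional curve fit vs DMSO baseline.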

Read-out in experiment [2]: Cytochrome P450 3A4 (Homo sapiens) (UniProt P08684)
As to the kind of experiment: LTEA_HepaRG_CYP3A4: Life Technologies and Expression Analysis (LTEA) Assay for CYP3A4 using HepaRG (AID 2283487). In short, it runs like this:
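Differentiated HepaRG cells, plated 48 h, then dosed 48 h in serum-free induction medium with 0.5% DMSO, 8 half-log concentrations up to 100 uM, duplicate. CYP3A4 mRNA by qRT-PCR, normalized to ACTB/GAPDH/POLR2A; bidirectional fit versus DMSO.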

Read-out in experiment [3]: DNA damage-inducible transcript 3 (DDIT3), DDIT3 (gene 1649)
As to the kind of experiment: LTEA_HepaRG_DDIT3: Life Technologies and Expression Analysis (LTEA) Assay for DNA damage-inducible transcript 3 (DDIT3) using HepaRG (AID 2283488). In short, it runs like this:
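Cells are human HepaRG liver cells treated for 48 h with eight half-log concentrations up to 100 uM in 0.5% DMSO. Transcript levels come from qRT-PCR normalized to three housekeeping genes, with activity fitted in both directions relative to vehicle.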

Read-out in experiment [4]: Pro-epidermal growth factor (Homo sapiens) (UniProt P01133)
Put plainly: LTEA_HepaRG_EGF: Life Technologies and Expression Analysis (LTEA) Assay for Epidermal growth factor (EGF) using HepaRG (AID 2283489). In outline: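 HepaRG, 48 h dosing, 100 uM top, half-log x8, 0.5% DMSO. Readout: TaqMan qRT-PCR (Fluidigm array), housekeeping-normalized. Gain or loss of signal fit vs DMSO.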

Read-out in experiment [5]: Early growth response protein 1 (EGR1) transcription factor, EGR1 (gene 1958)
As to the kind of experiment: LTEA_HepaRG_EGR1: Life Technologies and Expression Analysis (LTEA) Assay for Early growth response protein 1 (EGR1) transcription factor using HepaRG (AID 2283490). In short, it runs like this: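 HepaRG, 48 h exposure, 8-pt half-log series from 100 uM, 0.5% DMSO vehicle; EGR1 transcript by TaqMan qRT-PCR (Fluidigm array), housekeeping-normalized; bidirectional fit relative to DMSO baseline.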

Read-out in experiment [6]: Cytochrome P450 3A7 (Homo sapiens) (UniProt P24462)
Put plainly: LTEA_HepaRG_CYP3A7: Life Technologies and Expression Analysis (LTEA) Assay for CYP3A7 using HepaRG (AID 2283492). In outline:
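Human HepaRG liver cells, 48 h post-plating, switched to serum-free induction medium and exposed in duplicate for 48 h. Dosing: 100 uM top, half-log dilutions, 8 points, 0.5% DMSO vehicle. Read-out: CYP3A7 mRNA, gain or loss fitted against DMSO baseline.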

Read-out in a further experiment: CYP3A5 (gene 1577)
As to the kind of experiment: LTEA_HepaRG_CYP3A5: Life Technologies and Expression Analysis (LTEA) Assay for CYP3A5 using HepaRG (AID 2283493). In outline: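 Human HepaRG hepatic cells receive 48 h chemical treatment at eight concentrations (half-log steps from 100 uM) in 0.5% DMSO. Expression of CYP3A5 is quantified by Fluidigm qRT-PCR and normalized to three reference genes.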

Read-out in experiment [7]: Fatty Acid-Binding Protein 1 (FABP1), FABP1 (gene 2168)
Put plainly: LTEA_HepaRG_FABP1: Life Technologies and Expression Analysis (LTEA) Assay for Fatty Acid-Binding Protein 1 (FABP1) using HepaRG (AID 2283494). In short, it runs like this: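 qRT-PCR readout of FABP1 transcript (normalized to three housekeeping genes) after 48 h chemical exposure of HepaRG cells; eight concentrations, half-log steps, max 100 uM, 0.5% DMSO vehicle; gain or loss fitted relative to DMSO baseline.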

Read-out in experiment [8]: Cytochrome P450 4A22 (Homo sapiens) (UniProt Q5TCH4)
Put plainly: LTEA_HepaRG_CYP4A22: Life Technologies and Expression Analysis (LTEA) Assay for Cytochrome P450 4A22 (CYP4A22) using HepaRG (AID 2283495). In short, it runs like this: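 Readout is CYP4A22 transcript induction or loss, quantified by qRT-PCR and normalized to ACTB, GAPDH and POLR2A. Human HepaRG cells receive test chemicals for 48 h at eight half-log concentrations from 100 uM in 0.5% DMSO.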

Read-out in experiment [9]: Cytochrome P450 7A1 (Homo sapiens) (UniProt P22680)
Put plainly: LTEA_HepaRG_CYP7A1: Life Technologies and Expression Analysis (LTEA) Assay for Cytochrome P450 7A1 (CYP7A1) using HepaRG (AID 2283496). In short, it runs like this: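 HepaRG, 48 h exposure, 8-pt half-log series from 100 uM, 0.5% DMSO vehicle, duplicates. Readout: TaqMan qRT-PCR mRNA vs three housekeeping genes; bidirectional curve fit against DMSO baseline.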

Read-out in experiment [10]: Glutamate-cysteine ligase catalytic (GCLC), GCLC (gene 2729)
As to the kind of experiment: LTEA_HepaRG_GCLC: Life Technologies and Expression Analysis (LTEA) Assay for Glutamate-cysteine ligase catalytic (GCLC) using HepaRG (AID 2283498). In outline: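 HepaRG, 48 h exposure, 8-pt half-log series from 100 uM, 0.5% DMSO vehicle; TaqMan qRT-PCR for GCLC mRNA, housekeeping-normalized; bidirectional curve fit vs DMSO baseline.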

Read-out in experiment [11]: growth arrest and DNA damage 45 (GADD45G), GADD45G (gene 10912)
Put plainly: LTEA_HepaRG_GADD45G: Life Technologies and Expression Analysis (LTEA) Assay for growth arrest and DNA damage 45 (GADD45G) using HepaRG (AID 2283499). In outline: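 Gain or loss of GADD45G mRNA, quantified by TaqMan qRT-PCR against three housekeeping genes, is fitted in both directions relative to 0.5% DMSO. Human HepaRG cultures receive test chemical for 48 h at up to 100 uM.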

Read-out in experiment [12]: Glutamate-cysteine ligase regulatory (GCLM), GCLM (gene 2730)
Put plainly: LTEA_HepaRG_GCLM: Life Technologies and Expression Analysis (LTEA) Assay for Glutamate-cysteine ligase regulatory (GCLM) using HepaRG (AID 2283500). In outline: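 Endpoint is GCLM transcript level by qRT-PCR, normalized to three housekeeping genes, after 48 h chemical exposure of human HepaRG cells (0.5% DMSO vehicle, top 100 uM, half-log dilutions). Fitting was bidirectional relative to DMSO.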

Read-out in experiment [13]: Glutathione S-transferase M3 (GSTM3), GSTM3 (gene 2947)
Put plainly: LTEA_HepaRG_GSTM3: Life Technologies and Expression Analysis (LTEA) Assay for Glutathione S-transferase M3 (GSTM3) using HepaRG (AID 2283501). In short, it runs like this:
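HepaRG, plated 48 h, then serum-free induction medium; test chemical 48 h, duplicate; 100 uM top, half-log x8, 0.5% DMSO. Read-out: GSTM3 mRNA (TaqMan qRT-PCR, Fluidigm array). Bidirectional fit vs DMSO.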

Read-out in another experiment: CYP2C9 (gene 1559)
Put plainly: LTEA_HepaRG_CYP2C9: Life Technologies and Expression Analysis (LTEA) Assay for CYP2C9 using HepaRG (AID 2283484). In short, it runs like this: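 HepaRG, 48 h dosing, 8-pt half-log series, top 100 uM, 0.5% DMSO vehicle. Read-out: CYP2C9 transcript by TaqMan qRT-PCR, housekeeping-normalized (ACTB/GAPDH/POLR2A). Gain or loss fitted vs DMSO baseline.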

Read-out in experiment [14]: Ezrin (EZR), EZR (gene 7430)
As to the kind of experiment: LTEA_HepaRG_EZR: Life Technologies and Expression Analysis (LTEA) Assay for Ezrin (EZR) using HepaRG (AID 2283491). In outline:
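EZR transcript levels came from Fluidigm qRT-PCR and were normalized to three housekeeping genes after 48 h chemical exposure of HepaRG cells. Dosing used an 8-point half-log series with a 100 uM top concentration in 0.5% DMSO, tested in duplicate; both directions were fitted versus vehicle.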

Read-out in experiment [15]: Glutathione S-Transferase (GSTA2), GSTA2 (gene 2939)
As to the kind of experiment: LTEA_HepaRG_GSTA2: Life Technologies and Expression Analysis (LTEA) Assay for Glutathione S-Transferase (GSTA2) using HepaRG (AID 2283497). In outline:
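qRT-PCR readout of GSTA2 transcript, normalized to three housekeeping genes, fitted bidirectionally against 0.5% DMSO baseline. Differentiated HepaRG cells received compound for 48 h at 8 concentrations (top 100 uM, half-log steps).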

Cytochrome P450 2C19 (Homo sapiens), sequence (P33261 whole entry, looked up): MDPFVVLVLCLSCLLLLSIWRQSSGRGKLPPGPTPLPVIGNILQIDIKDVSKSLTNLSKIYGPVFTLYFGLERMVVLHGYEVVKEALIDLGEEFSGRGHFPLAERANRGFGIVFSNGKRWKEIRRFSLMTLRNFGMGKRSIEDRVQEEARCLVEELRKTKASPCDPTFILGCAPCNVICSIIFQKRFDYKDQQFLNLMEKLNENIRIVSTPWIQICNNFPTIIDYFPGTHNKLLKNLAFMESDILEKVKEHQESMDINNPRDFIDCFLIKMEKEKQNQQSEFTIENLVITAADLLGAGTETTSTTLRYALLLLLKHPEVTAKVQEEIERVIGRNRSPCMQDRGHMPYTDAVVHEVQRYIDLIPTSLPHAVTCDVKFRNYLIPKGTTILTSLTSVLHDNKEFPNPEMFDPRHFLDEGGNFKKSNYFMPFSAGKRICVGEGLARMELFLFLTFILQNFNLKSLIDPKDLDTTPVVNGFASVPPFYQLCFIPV
Cytochrome P450 3A7 (Homo sapiens), sequence (P24462 whole entry, looked up): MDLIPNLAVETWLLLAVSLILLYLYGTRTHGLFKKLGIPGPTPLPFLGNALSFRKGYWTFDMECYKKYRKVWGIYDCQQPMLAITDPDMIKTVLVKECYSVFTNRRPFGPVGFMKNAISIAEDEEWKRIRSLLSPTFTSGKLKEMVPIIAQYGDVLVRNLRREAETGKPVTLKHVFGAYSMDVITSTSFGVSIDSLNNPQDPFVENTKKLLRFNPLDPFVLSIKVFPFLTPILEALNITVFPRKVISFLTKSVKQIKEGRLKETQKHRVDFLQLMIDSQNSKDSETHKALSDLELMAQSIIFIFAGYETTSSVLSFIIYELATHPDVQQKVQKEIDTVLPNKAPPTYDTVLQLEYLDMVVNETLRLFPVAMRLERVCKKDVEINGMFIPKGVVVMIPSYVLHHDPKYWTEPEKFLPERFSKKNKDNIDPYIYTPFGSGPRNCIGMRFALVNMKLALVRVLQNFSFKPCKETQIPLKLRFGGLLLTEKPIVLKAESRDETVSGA
Cytochrome P450 3A4 (Homo sapiens), sequence (P08684 whole entry, looked up): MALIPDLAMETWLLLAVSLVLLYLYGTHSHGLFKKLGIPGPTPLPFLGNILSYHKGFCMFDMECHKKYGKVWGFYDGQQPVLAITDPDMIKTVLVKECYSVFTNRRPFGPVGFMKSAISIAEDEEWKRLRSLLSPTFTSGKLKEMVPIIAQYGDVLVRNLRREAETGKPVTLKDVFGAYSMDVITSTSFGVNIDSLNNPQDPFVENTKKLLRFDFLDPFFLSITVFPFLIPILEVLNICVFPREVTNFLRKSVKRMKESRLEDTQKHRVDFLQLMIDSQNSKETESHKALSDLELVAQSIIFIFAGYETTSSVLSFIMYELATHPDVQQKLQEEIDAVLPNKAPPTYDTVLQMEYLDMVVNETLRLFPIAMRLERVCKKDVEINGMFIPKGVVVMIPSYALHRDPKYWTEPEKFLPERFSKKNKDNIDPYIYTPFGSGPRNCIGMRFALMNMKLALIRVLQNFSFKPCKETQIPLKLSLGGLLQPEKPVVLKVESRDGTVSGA

A word on the AC50: it is the concentration at which the activity in the assay is half-maximal. With `CN1COCN(Cc2cnc(Cl)s2)C1=N[N+](=O)[O-]`, the result (in experiment [1]; in the experiment with CYP2C8 (gene 1558); with CYP2E1 (gene 1571); with CYP4A11 (gene 1579); in experiment [3]; in experiment [4]) was inactive. Moreover, the result (in experiment [5]; in [6]; in the experiment with CYP3A5 (gene 1577); in experiment [7]; in experiment [8]; in experiment [9]) was inactive. The molecule was classed as inactive in experiment [10], in [11], in [12] and in experiment [13]. For the same molecule, the concentration at half-maximal activity (AC50) in experiment [2] is 38.8 µM (active).

For `COc1cccc(C(=O)NN(C(=O)c2cc(C)cc(C)c2)C(C)(C)C)c1C`, the AC50 is 1.49 µM (active) in experiment [1]; 3.61 µM (active) with CYP2C8 (gene 1558); 23.5 µM (active) with CYP2E1 (gene 1571); 1.81 µM (active) in experiment [2]; 5.42 µM (active) in experiment [6]; 2.88 µM (active) in experiment [9]. In addition, the call (in the experiment with CYP2C9 (gene 1559); with CYP4A11 (gene 1579); in experiment [3]; in [4]; in experiment [5]; in [14]) was inactive. In addition, the result (with CYP3A5 (gene 1577); in experiment [7]; in experiment [8]; in [15]; in experiment [10]; in experiment [11]) was inactive. The outcome in experiment [12] and in experiment [13] was inactive.

In the case of `Cc1cc(C2CC2)nc(Nc2ccccc2)n1`, the molecule was classed as inactive (in experiment [1]; with CYP2C8 (gene 1558); with CYP2E1 (gene 1571); with CYP4A11 (gene 1579); in experiment [2]; in [3]). Further, the result (in experiment [4]; in experiment [5]; in [14]; in experiment [6]; with CYP3A5 (gene 1577); in experiment [7]) was inactive. In addition, the molecule was classed as inactive in experiment [8], in [9], in experiment [10], in experiment [12] and in [13]. Further, the AC50 in [11] is 29.7 µM (active).
